Compound activity deposited in PubChem BioAssay by several laboratories.
Only some compounds are listed: those with a hit (about 2.6% of all), similar ones and a draw of the others.
TWEAK Fn14 block: TWEAK-Fn14 signaling inhibition | AID 1159606 | TWEAK-stimulated Fn14 reporter cells, luciferase luminescence, 8 h | inhibition, % at 10 µM | hit rate 2% among 360,000; in the data active means inhibition above about 50%
LMP1 NFkB inh: reduces LMP1-driven NF-kappaB luciferase signal | LMP1-induced NF-kappaB luciferase reporter cells, luminescence | inhibition, % at 12.5 µM | hit rate 0.69% among 350,000; in the data active means inhibition above about 41%; inconclusive means no clear call, values can overlap the other calls;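 further: 0% = neutral control wells and 100% = reference inhibitor control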
TROY signal inh: blocks TROY-dependent signaling in reporter cells; Q293 LMP1-TROYcd NF-kB luciferase reporter, 4 h; inhibition, % at 10 µM; hit rate 0.98% among 360,000; AID 1347056;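 active means compounds whose plate-normalised and pattern-corrected inhibition of the luciferase reporter signal at the single screening dose is 50% or more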
LGR2 antag: Drosophila LGR2 receptor signaling inhibition; hit rate 0.35% among 380,000; HEK293 LGR2, CRE-luciferase, bursicon-stimulated, 4 h; inhibition, % at 9.99 µM;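 active means drop in luminescence signal, shown as inhibition above about 50% in the replicate tests, limit read from the data, passing the limit was not always enough; inconclusive means probably only some replicates passing the limit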;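 further: agonist challenge used bursicon conditioned medium at about half maximal strength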
EWS-Fli inh: blocks EWS/Fli oncoprotein-driven transcription | inhibition, % at 12.6 µM | hit rate 0.67% among 350,000 | A673 NR0B1-luciferase reporter, viability-normalised;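 active means mean inhibition of at least 50% after viability correction, with every replicate also passing that limit; inconclusive means mean reaches 50% but only one of two replicates passes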;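 further: firefly luciferase signal divided by Alamar Blue viability fluorescence both relative to DMSO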
Active calls of the source: *; ? = inconclusive; . = no result shown.

SMILES	TWEAK Fn14 block	LMP1 NFkB inh	TROY signal inh	LGR2 antag	EWS-Fli inh
Cc1ccccc1Nc1nc(N)nc(CN(C)c2ccccc2)n1	3	-5	-17	.	.
CCC(=O)N1[C@H](CN(CC)C(=O)c2cccc(F)c2)[C@@H](c2ccccc2)[C@@H]1CO	.	.	.	5	-1
CCCCCc1ccc(OCCCC[n+]2cccc(C)c2)c(CCCCC)c1	70*	16	59*	?	33
C/C=C/c1ccccc1[C@H]1[C@@H](C#N)N(S(=O)(=O)c2cccc(F)c2)[C@H]1CO	.	.	.	0	9
O=C1OC2(CCCCC2)OC(=O)C1=CNc1nc2ccccc2s1	2	4	-33	.	.
N/C(=N\OC(=O)c1ccc(Cl)cc1Cl)c1ccc(Cl)cc1	71*	-19	67*	.	.
Cc1ccc2c(COC(=O)C3=COCCO3)cc(=O)oc2c1	81*	27	30	.	.
O=C(/C=C/c1cccc(Br)c1)c1ccc2c(c1)OCO2	60*	7	-1	-18	.
CC(=O)N(C)C[C@@H]1Oc2ncc(-c3ccccc3C)cc2C(=O)N([C@@H](C)CO)C[C@@H]1C	.	.	.	21	-5
O=C(O)C[C@@H]1C=C[C@H](NC(=O)c2ccncc2)[C@@H](CO)O1	.	.	.	11	3
O=C(Nc1cc2ccccc2oc1=O)c1ccccc1	90*	55*	66*	89*	74*
CC(=O)c1c(N2CCN(C)CC2)nc(=S)n(Cc2ccccc2)c1C	4	-3	4	6	-2
Cc1ccc(N=C2NC(=O)CS2)c(C)c1	101*	3	.	.	.
C[C@@H]1CCCCO[C@@H](CN(C)Cc2ccncc2)[C@@H](C)CN([C@H](C)CO)C(=O)c2cc(NC(=O)NC3CCCCC3)ccc2O1	.	.	.	-6	1
O=Cc1cn(-c2ccccc2)nc1-c1ccccc1	2	-2	-18	-52	-44
COc1cc(NC(=O)Nc2ccccc2OC)c(OC)cc1NC(=O)CN1CCCCC1	6	-12	-13	.	.
CCCc1cn(CC[C@H]2CC[C@H](NC(=O)CCN3CCCCC3)[C@H](CO)O2)nn1	.	.	.	7	-5
COC(=O)C1=C(C)N(Cc2cccc(C(F)(F)F)c2)C(=NCc2ccc(C(F)(F)F)cc2)NC1c1ccc(Cl)cc1 (configuration not stated)	.	.	.	55*	41
Cc1noc(C)c1NC(=O)Nc1ccc2c(c1)C(=O)N([C@H](C)CO)C[C@@H](C)[C@@H](CN(C)C(=O)C1CCCCC1)OCCCC[C@@H](C)O2	.	.	.	10	8
C/C=C/c1ccc2c(c1)O[C@@H](CN(C)S(C)(=O)=O)[C@@H](C)CN([C@@H](C)CO)S2(=O)=O	.	.	.	-11	-2
CCCNC(=O)C[C@H]1C[C@@H]2c3cc(NC(=O)Nc4ccccc4)ccc3O[C@@H]2[C@@H](CO)O1	.	.	.	-4	-4
CCC(=O)N1CC(=O)N2[C@H](C1)[C@H](c1ccc(-c3ccccc3F)cc1)[C@@H]2CO	.	.	.	-2	1
Cc1ccccc1NC(=O)c1nc(S(C)(=O)=O)ncc1Cl	14	-22	29	5	74*
CN(C)c1ccc(/C=C/c2c([N+](=O)[O-])c(=O)n(C)c(=O)n2C)cc1	23	6	0	13	-11
CC(C)NC(=O)Nc1ccc2c(c1)CC(=O)N([C@@H](C)CO)C[C@@H](C)[C@H](CN(C)S(=O)(=O)c1cccs1)O2	.	.	.	5	-6
SMILES	TWEAK Fn14 block	LMP1 NFkB inh	TROY signal inh	LGR2 antag	EWS-Fli inh
C[C@@H]1CN([C@@H](C)CO)C(=O)c2cc(NC(=O)Nc3ccc(F)cc3)ccc2O[C@@H]1CN(C)Cc1ccc(C(=O)O)cc1	.	.	.	-2	1
Cc1ccc(C(=O)Nc2nc(-c3ccccn3)cs2)s1	-12	27	-35	.	-33
O=[N+]([O-])c1ccc(Nc2nc(N/N=C\c3ccc4c(c3)OCO4)nc(N3CCCCC3)n2)cc1	54*	15	12	.	.
CN1CCN(/N=C/c2ccc(N(c3ccccc3)c3ccccc3)cc2)CC1	15	87*	64*	78*	18
O=C(CSC(=S)N1CCCC1)c1ccccc1	45	20	19	-17	8
CCOC(=O)C1CCN(C(=O)CNC(=O)OC(C)(C)C)CC1	-2	43*	3	-3	.
C[C@@H]1CCCCO[C@H](CN(C)Cc2ccccc2)[C@@H](C)CN([C@@H](C)CO)C(=O)c2cc(NC(=O)Nc3ccc4c(c3)OCO4)ccc2O1	.	.	.	-11	-63
CCOc1ccc(N2CC(O)=C(c3nc4ccccc4c(=O)[nH]3)C2=N)cc1	-12	46*	-33	25	-7
Cc1nn(CCc2nn[nH]n2)c2nc(-c3ccc(C4CCCCC4)cc3)cc(C(F)(F)F)c12	26	-34	56*	14	2
Cc1ccc(S(=O)(=O)N2CC[C@@H]3[C@H]2c2cc(C#Cc4cccc(F)c4)ccc2N[C@@H]3CO)cc1	.	.	.	3	0
CCCOc1ccc(C(=O)C(CN2CCOCC2)c2ccccc2)cc1 (configuration not stated)	13	-55	-24	.	.
CC(C)OC(=O)CSc1nc2cccnc2n1-c1ccc(F)cc1	4	-1	-11	.	.
O=C(CSc1nc2nc(-c3cccs3)cc(C(F)(F)F)c2c(=O)[nH]1)Nc1c(F)c(F)c(F)c(F)c1F	66*	11	57*	-8	12
CCCNC(=O)N(C)C[C@H]1Oc2cc(C#Cc3cccc(F)c3)ccc2S(=O)(=O)N([C@@H](C)CO)C[C@H]1C	.	.	.	7	13
CCCCN1C(C)=CC(=C2C(=O)c3ccccc3C2=O)C=C1C	53*	4	60*	60*	-51
C=C1C(=O)[C@]23C[C@H]1CC[C@H]2[C@]1(C)[C@@H](OC(C)=O)CC[C@@](C)(C(=O)O)[C@H]1C[C@@H]3O	79*	.	27	32	38
COc1ccc(NC(=O)Cn2ncc(Cl)c(Cl)c2=O)cc1S(=O)(=O)N1CCOCC1	74*	-14	-2	-14	39
Cc1ccc(S(=O)(=O)N2C[C@H]3n4c(=O)ccc(=O)n4C[C@H](OC(=O)NCC4CCCCC4)[C@@]3(O)C2)cc1	61*	4	16	25	40
O=C(COC(=O)C1CC(=O)N(c2ccc3c(c2)OCCO3)C1)NC1CCCc2ccccc21 (configuration not stated)	56*	3	41	.	.
CCc1nn2cc(C(=O)c3cc(Cl)ccc3O)cnc2c1-c1ccc(F)cc1	64*	-1	65*	43	7
COc1ccc2c3c([nH]c2c1)[C@H](CO)N(C(=O)c1ccc(F)cc1)CC31CCN(C(=O)Nc2ccc(F)cc2)CC1	.	.	.	-6	3
CSc1ccccc1CNc1nc(NCC2CC2)nc2ccsc12	29	.	52*	32	31
CN(C)S(=O)(=O)c1cccc(NC(=S)NC23CC4CC(CC(C4)C2)C3)c1	62*	9	9	-7	1
Cc1cccc(NC(=O)N2CCCc3ccccc32)c1C	51*	13	75*	14	-11
COCCCNS(=O)(=O)c1ccc2[nH]c3c(c2c1)CCCCC3	84*	10	8	-18	9
COc1ccccc1NC(=O)N1C[C@@H](O)COC[C@@H]2O[C@@H](CC(=O)NCCc3ccccc3)CC[C@H]21	.	.	.	-5	2
COc1ccc2c3c(n(C)c2c1)[C@@H](CO)N(C(=O)C1CCCC1)CC31CN(C)C1	.	.	.	3	-17
CCOc1ccc(/C=N/NC(=O)c2nnn(-c3nonc3N)c2-c2ccc(OCC)cc2)cc1	-13	-11	7	-1	-7
